“And” between values parts separate entries of the source, which are not always exact repeats. Equal entries are not always repeated. Some structures have more than one record in an assay (separate samples or runs), and their calls can disagree. The source made the active and inactive calls. Entries that show only a call come without a potency. Unless noted, the call rests on the fitted dose curve; in most records, active means well fitted curve in the direction sought with a large enough effect in the repeat runs; inconclusive means weak or mixed curves; inactive means no such curve, though single readings can be large; an effect the other way counts as inactive or inconclusive.
Columns and labels:
[1] = qHTS assay to test for compound auto fluorescence at 535 nm (green) in HEK293 cells (AID 720680)
[2] = qHTS assay to test for compound auto fluorescence at 460 nm (blue) in HEK293 cell free culture (AID 720681)
Procedure, shortened: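 Compounds were added to cell-free DMEM with 10% FBS and fluorescence read directly. The blue channel used 405 nm excitation and 460 nm emission, with triamterene as the reference fluorophore.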

[3] = qHTS assay to test for compound auto fluorescence at 535 nm (green) in HEK293 cell free culture (AID 720682)
Procedure, shortened: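 Steps: dispense DMEM/10% FBS into empty wells; pin in compound or DMSO; measure fluorescence at 485/535 nm. Values are fluorescein equivalents.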

[4] = qHTS assay to test for compound auto fluorescence at 590 nm (red) in HEK293 cell free culture (AID 720683)
Procedure, shortened: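 Cell-free wells of DMEM with 10% FBS received compound, and intrinsic fluorescence was read at excitation/emission 540/590 nm. Values expressed as equivalence to Rose Bengal sodium.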

[5] = qHTS assay to test for compound auto fluorescence at 590 nm (red) in HepG2 cell free culture (AID 720684)
Procedure, shortened: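 Rose Bengal sodium served as the reference for red signal. Test compounds were dispensed into serum-containing MEM (10% FBS) without cells, and plates were read at 540/590 nm.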

[6] = qHTS assay to test for compound auto fluorescence at 535 nm (green) in HepG2 cell free culture (AID 720686)
[7] = qHTS assay to test for compound auto fluorescence at 460 nm (blue) in HepG2 cells (AID 720687)
Procedure, shortened: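 HepG2 cells in MEM with 10% FBS, attached overnight at 37 C, were exposed to compound or DMSO for 1 hr at 37 C, 5% CO2. Blue fluorescence was read at 405/460 nm, with triamterene as reference fluorophore.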

[8] = target: Glucocorticoid receptor (Homo sapiens) (UniProt P04150); assay: qHTS assay to identify small molecule agonists of the glucocorticoid receptor (GR) signaling pathway (AID 720691; active means well fitted activation curve with a large enough effect in the signal ratio in the repeat runs, not every such curve was filed as active; inconclusive means weak or mixed curves, or effect the other way; inactive means no such curve, though single readings can be large or run the other way; the % refers to the signal ratio; further: potency means the concentration at half of the fitted maximal effect)
Chain of Glucocorticoid receptor (Homo sapiens) (P04150 whole entry, looked up): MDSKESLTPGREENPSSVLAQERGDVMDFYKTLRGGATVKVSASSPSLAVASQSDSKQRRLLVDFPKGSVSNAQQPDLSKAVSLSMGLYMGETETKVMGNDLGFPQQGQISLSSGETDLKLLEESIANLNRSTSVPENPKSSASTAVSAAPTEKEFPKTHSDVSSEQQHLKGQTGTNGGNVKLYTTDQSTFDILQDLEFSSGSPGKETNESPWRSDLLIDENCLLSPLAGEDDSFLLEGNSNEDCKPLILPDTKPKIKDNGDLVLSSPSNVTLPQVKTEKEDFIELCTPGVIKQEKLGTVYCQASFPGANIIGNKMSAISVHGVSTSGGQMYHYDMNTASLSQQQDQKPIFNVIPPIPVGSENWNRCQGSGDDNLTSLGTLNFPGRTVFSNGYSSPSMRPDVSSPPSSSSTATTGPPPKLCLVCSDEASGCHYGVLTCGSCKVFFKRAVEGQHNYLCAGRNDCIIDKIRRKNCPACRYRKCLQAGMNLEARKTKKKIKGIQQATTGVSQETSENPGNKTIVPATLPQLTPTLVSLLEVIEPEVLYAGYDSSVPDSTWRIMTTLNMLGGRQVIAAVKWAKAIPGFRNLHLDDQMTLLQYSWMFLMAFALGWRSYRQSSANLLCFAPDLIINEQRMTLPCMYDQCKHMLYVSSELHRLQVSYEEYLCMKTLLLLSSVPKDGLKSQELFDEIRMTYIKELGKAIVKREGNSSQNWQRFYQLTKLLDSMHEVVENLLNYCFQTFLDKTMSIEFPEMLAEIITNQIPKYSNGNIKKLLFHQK
Procedure, shortened: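 HeLa GR-bla reporter line; cells pre-incubated 4 h, compound in DMSO 18 h at 37 C; LiveBLAzer B/G FRET substrate 2 h RT; fluorescence intensity read-out.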

[9] = target: Glucocorticoid receptor (Homo sapiens) (UniProt P04150); assay: qHTS assay to identify small molecule antagonists of the glucocorticoid receptor (GR) signaling pathway (AID 720692; active means well fitted inhibition curve with a large enough effect in the signal ratio in the repeat runs, not every such curve was filed as active; inconclusive means weak or mixed curves, or effect the other way; inactive means no such curve, though single readings can be large or run the other way; the % refers to the signal ratio; further: potency means the concentration at half of the fitted maximal effect)
Procedure, shortened: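 Read-out: beta-lactamase FRET substrate fluorescence, 2 h at room temperature, in HeLa cells stably carrying a GRE-driven bla reporter. Compounds were co-incubated with 5 nM dexamethasone agonist (final) for 18 h at 37 C.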

[10] = qHTS assay for identifying genotoxic compounds that show differential cytotoxicity against isogenic chicken DT40 cell lines with known DNA damage response pathways - wild type cell line (AID 743012); further: nearly all actives have a fitted effect of over 60% in size; further: potency means the concentration at half of the fitted maximal effect
Procedure, shortened: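 CellTiter-Glo luminescence readout of viability in wild type DT40 cells after 40 h compound exposure at 37 C/5% CO2; 300 cells/well; reagent incubated 30 min at room temperature before reading.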

[11] = qHTS assay for identifying genotoxic compounds that show differential cytotoxicity against isogenic chicken DT40 cell lines with known DNA damage response pathways - Rad54/Ku70 mutant cell line (AID 743015); further: nearly all actives have a fitted effect of over 60% in size; further: potency means the concentration at half of the fitted maximal effect
[12] = qHTS assay to identify small molecule antagonists of the androgen receptor (AR) signaling pathway - cell viability counter screen (AID 743033; further: nearly all actives have a fitted effect of over 45% in size)
[13] = qHTS assay to identify small molecule antagonists of the androgen receptor (AR) signaling pathway using the MDA cell line - cell viability counter screen (AID 743041; further: nearly all actives have a fitted effect of over 45% in size)
Procedure, shortened: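 Cytotoxicity counter screen: MDA-kb2 AR-luc cells, compound + R1881, 16 h, 37C, 0% CO2; CellTiter-Fluor added at 15.5 h, fluorescence read after 30 min.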

[14] = qHTS assay to identify small molecule antagonists of the thyroid receptor (TR) signaling pathway - cell viability counter screen (AID 743064); further: nearly all actives have a fitted effect of over 50% in size; further: potency means the concentration at half of the fitted maximal effect
Procedure, shortened: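 Plate GH3.TRE-Luc cells; incubate 4 h at 37 °C; add compound, then T3 to 1 nM final; incubate 23.5 h; add CellTiter-Fluor; incubate 30 min at 37 °C, 5% CO2; read fluorescence.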

[15] = qHTS assay to test for compound auto fluorescence at 460 nm (blue) in HepG2 cell free culture (AID 720685)
Procedure, shortened: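 Cell-free plates of MEM plus 10% FBS received 23 nL compound or DMSO vehicle; blue-channel (405/460 nm) intensity scored against triamterene as reference fluorophore.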

[16] = qHTS assay to identify small molecule antagonists of the glucocorticoid receptor (GR) signaling pathway - cell viability counter screen (AID 720693); further: nearly all actives have a fitted effect of over 55% in size
[17] = qHTS assay for identifying genotoxic compounds that show differential cytotoxicity against isogenic chicken DT40 cell lines with known DNA damage response pathways - Rev3 mutant cell line (AID 743014); further: nearly all actives have a fitted effect of over 55% in size; further: potency means the concentration at half of the fitted maximal effect
[18] = target: Androgen receptor (Homo sapiens) (UniProt P10275); assay: qHTS assay to identify small molecule antagonists of the androgen receptor (AR) signaling pathway (AID 743035; active means well fitted inhibition curve with a large enough effect in the signal ratio in the repeat runs, not every such curve was filed as active; inconclusive means weak or mixed curves, or effect the other way; inactive means no such curve, though single readings can be large or run the other way; the % refers to the signal ratio)
Chain of Androgen receptor (Homo sapiens) (P10275 whole entry, looked up): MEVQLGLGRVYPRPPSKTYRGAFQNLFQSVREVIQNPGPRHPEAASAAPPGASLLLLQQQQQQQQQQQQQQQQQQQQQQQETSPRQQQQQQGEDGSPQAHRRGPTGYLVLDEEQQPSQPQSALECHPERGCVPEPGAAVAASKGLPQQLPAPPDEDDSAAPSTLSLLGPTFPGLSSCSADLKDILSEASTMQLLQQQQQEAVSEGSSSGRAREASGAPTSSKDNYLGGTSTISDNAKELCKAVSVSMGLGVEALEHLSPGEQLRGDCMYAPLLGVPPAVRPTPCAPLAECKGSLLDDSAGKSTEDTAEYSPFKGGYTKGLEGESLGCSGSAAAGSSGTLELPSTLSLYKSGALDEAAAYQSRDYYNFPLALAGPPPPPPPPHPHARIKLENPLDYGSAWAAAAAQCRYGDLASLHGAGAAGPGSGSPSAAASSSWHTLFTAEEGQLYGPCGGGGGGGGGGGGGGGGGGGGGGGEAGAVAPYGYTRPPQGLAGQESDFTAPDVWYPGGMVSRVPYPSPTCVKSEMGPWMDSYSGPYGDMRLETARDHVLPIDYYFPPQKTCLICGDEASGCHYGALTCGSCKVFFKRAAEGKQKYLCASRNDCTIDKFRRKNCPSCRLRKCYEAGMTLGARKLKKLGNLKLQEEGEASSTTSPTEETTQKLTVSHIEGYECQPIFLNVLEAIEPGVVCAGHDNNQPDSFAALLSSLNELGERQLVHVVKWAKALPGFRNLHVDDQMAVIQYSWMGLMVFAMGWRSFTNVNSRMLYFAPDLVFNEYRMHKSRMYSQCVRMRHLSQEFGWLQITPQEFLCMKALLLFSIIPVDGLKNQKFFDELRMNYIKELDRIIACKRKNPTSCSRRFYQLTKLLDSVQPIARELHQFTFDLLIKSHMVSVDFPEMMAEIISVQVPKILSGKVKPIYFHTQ
Procedure, shortened: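 AR-bla HEK293 reporter cells; 4 h settle at 37C/5% CO2; compound + R1881 agonist, 16 h at 37C; LiveBLAzer B/G FRET substrate 2 h RT; fluorescence intensity read. qHTS format.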

[19] = target: Androgen receptor (Homo sapiens) (UniProt P10275); assay: qHTS assay to identify small molecule agonists of the androgen receptor (AR) signaling pathway (AID 743036; active means well fitted activation curve with a large enough effect in the signal ratio in the repeat runs, with a control signal flat, not every such curve was filed as active; inconclusive means weak or mixed curves, or effect the other way; inactive means no such curve, though single readings can be large or run the other way; the % refers to the signal ratio)
Procedure, shortened: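 Reporter line: GeneBLAzer AR-UAS-bla-GripTite (HEK293). Steps: plate cells, 4 h rest, add compounds, 16 h at 37C, add LiveBLAzer B/G substrate, 2 h at RT, read fluorescence.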

Structure (SMILES)	Potency [1]	outcome [2]	Potency [3]	Potency [4]	Potency [5]	Potency [6]	outcome [7]	Potency [8]	Potency [9]	Potency [10]	Potency [11]	Potency [12]	Potency [13]	Potency [14]	outcome [15]	Potency [16]	Potency [17]	Potency [18]	outcome [19]
C[C@]12CC[C@H]3[C@@H](CCC4=CC(=O)CC[C@@]43C)[C@@H]1CC[C@@H]2C(=O)CO	inactive	inactive	inactive	inactive	inactive	inactive	inactive	inactive	811 nM (active) and 977 nM (active)	6.86 µM (active)	8.63 µM (active)	inactive	inactive	inactive	–	–	–	–	–
CCC(C)OC(=O)c1ccc(O)cc1 (centres undefined)	inactive	inactive	inactive	inactive	–	inactive	inactive	inactive	inactive	–	–	–	inactive	inactive	inactive	inactive	–	–	–
OC(CCl)CCl	inactive	inactive	inactive	inactive	–	inactive	inactive	inactive	inactive	inactive	inactive	inactive	inactive	inactive	inactive	inactive	inactive	–	–
CCC(C)c1ccccc1O (centres undefined)	inactive	inactive	inactive	inactive	inactive	inactive	inactive	inactive	inactive	inactive	inactive	inactive	inactive	inactive	–	inactive	–	–	–
Cc1ccc(C(=O)c2cc(O)c(O)c([N+](=O)[O-])c2)cc1	inactive	inactive	inactive	inactive	inactive	inactive	inactive	inactive	34.7 µM (active)	–	48.6 µM (active)	inactive	inactive	inactive and 61.1 µM (active)	inactive	–	inactive and 68.6 µM (active)	–	–
C[C@]12CCC(=O)C=C1CC[C@@H]1[C@@H]2C(=O)C[C@@]2(C)[C@H]1CC[C@]2(O)C(=O)CO	inactive	inactive	inactive	inactive	inactive	inactive	inactive	–	9.52 µM (active) and 6.92 µM (active)	inactive and 61.1 µM (active)	inactive and 68.6 µM (active)	inactive	inactive	inactive	–	inactive	inactive and 61.1 µM (active)	–	–
Cc1ccc2c(n1)Oc1ccc(C(C)C(=O)OCC(=O)N(C)C)cc1C2 (centres undefined)	inactive	inactive	inactive	inactive	inactive	inactive	inactive	inactive	inactive	26.6 µM (active)	inactive	–	inactive	inactive	–	inactive	inactive	inactive	inactive
COc1cccc2c1C(=O)c1c(O)c3c(c(O)c1C2=O)C[C@@](O)(C(=O)CO)C[C@@H]3O[C@H]1C[C@H](N)[C@H](O)[C@H](C)O1	inactive	inactive	inactive	inactive	inactive	inactive	inactive	535 nM [inconclusive] (active) and 174 nM (active)	inactive	inactive and 66.8 nM (active) and 24.3 nM (active)	inactive and 10.6 nM (active) and 3.1 nM (active)	–	inactive	inactive and 1.68 µM (active) and 122 nM (active)	–	–	inactive and 84.1 nM (active) and 9.7 nM (active)	–	–
CCCCC/C=C/C=C/C=O	inactive	inactive	inactive	inactive	inactive	inactive	inactive	inactive	49 µM (active)	19.3 µM (active)	inactive and 17.2 µM (active)	inactive	inactive	–	inactive	inactive	–	–	–
CC1=CC2C3CC(C=C3C)C2C1 (centres undefined)	inactive	inactive	inactive	inactive	–	inactive	inactive	inactive	inactive	–	inactive and 30.6 µM (active)	–	inactive	inactive	inactive	inactive	–	–	–
COc1ccccc1/C=C/C=O	inactive	inactive	inactive	inactive	–	inactive	inactive	inactive	inactive	–	31.4 µM (active) and 54.5 µM (active)	inactive	inactive	55.9 µM (active)	inactive	inactive	–	–	–
c1cc(N(CC2CO2)CC2CO2)ccc1OCC1CO1 (centres undefined)	inactive	inactive	inactive	inactive	inactive	inactive	inactive	–	–	687 nM (active) and 306 nM (active)	770 nM (active) and 273 nM (active)	inactive	inactive	19.4 µM (active) and 27.3 µM (active)	inactive	–	10.9 nM (active) and 12.2 nM (active)	–	–
O=P(O)(O)O	inactive	inactive	inactive	inactive	inactive	inactive	inactive	inactive	inactive	inactive	inactive	–	inactive	inactive	inactive	inactive	–	–	–
